9 compounds from PubChem BioAssay can be followed below.

Experiment [1] can be described thus: binders of probe aFSTL3 on microarray, primary screen, stem cell growth factor project, biochemical, small-molecule microarray, fluorescence 635/667 (AID 1064).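 Also: measures binding of the biotinylated anti-FSTL3 antibody to printed compounds.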 The settings on record: higher = more signal.
Experiment [2] in a line: binders from COS7 lysate, DM2A8 probe, primary screen, torsin A project, cell lysate, small-molecule microarray, fluorescence 635/667 (AID 1065). The settings on record: higher = more signal, COS7 lysate expressing mutant human TOR1A.
Experiment [3] can be described thus: binders of probe aFGF2 on microarray, primary screen, stem cell growth factor project, biochemical, small-molecule microarray, fluorescence 635/667 (AID 1067).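 Also: measures binding of biotinylated aFGF2 protein to printed compounds on slides; z-score merges feature fluorescence and signal-to-noise across triplicate slides.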 The note with it: higher = more signal.
The nature of experiment [4]: binders of probe aFGF10 on microarray, primary screen, stem cell growth factor project, biochemical, small-molecule microarray, fluorescence 635/667 (AID 1071).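 Also: score merges 667 nm spot intensity and signal to noise from triplicate slides.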 The settings on record: higher = more signal.
For experiment [5], the target named is Neurogenic locus notch homolog protein 2 (Homo sapiens) (UniProt Q04721). Briefly: Notch2 binders on small-molecule microarrays, primary screen, biochemical, small-molecule microarray, 635 nm fluorescence, stem cell growth factors (AID 1073). The note with it: Notch2 binding, higher = more signal.
For experiment [6], the target named is Pro-neuregulin-1, membrane-bound isoform (Homo sapiens) (UniProt Q02297). The experiment in a line: NRG1 binders on small-molecule microarrays, primary screen, psychiatric disease protein project, biochemical, small-molecule microarray, fluorescence 635/667 (AID 1075).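 Also: score combines 667 nm spot fluorescence with signal to noise.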 The settings on record: NRG1 binding, 635 nm fluorescence, higher = more signal.
The test system of experiment [7] is Neuregulin-1 EGF-like domain. The experiment in a line: binders of neuregulin-1 EGF-like domain, primary screen, biochemical, small-molecule microarray, 635 nm fluorescence (AID 1081).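 Also: binding of the protein to compounds printed on small-molecule microarray slides.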 The settings on record: small-molecule microarray binding, higher = more signal.
A short description of experiment [8]: FRG1 promoter luciferase signal modulators, primary screen, FRG1 inhibition for FSHD, cell-based, C2C12 myotubes, firefly/Renilla luciferase, luminescence (AID 1084). The settings on record: higher = more signal, called active from +8 up or from −8 down.
Experiment [9] can be described thus: binders of probe aFST on microarray, primary screen, stem cell growth factor project, biochemical, small-molecule microarray, fluorescence 635/667 (AID 1086).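 Also: score merges 667 nm fluorescence with signal-to-noise of each printed compound spot.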 The settings on record: higher = more signal.
Experiment [10] can be described thus: binders of probe aHhip on microarray, primary screen, stem cell growth factor project, biochemical, small-molecule microarray, fluorescence 635/667 (AID 1087).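 Also: score merges spot fluorescence at 667nm with spot signal to noise ratio.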 The settings on record: higher = more signal.
In experiment [11] the test system is PRMT1 (protein arginine N-methyltransferase 1). Briefly: PRMT1 binders on small-molecule microarrays, primary screen, biochemical, small-molecule microarray, 635 nm fluorescence (AID 1088).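 Also: binding of Prmt1 protein to compounds spotted on small-molecule microarray slides.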 The settings on record: small-molecule microarray binding, higher = more signal.
A short description of experiment [12]: yeast growth modulation, basal conditions, primary screen, YJM789 clinical isolate, OD600, 24 h (AID 1089).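 Also: growth of clinical yeast isolate S. cerevisiae YJM 789 seeded 1000 cells per well; test concentration not given here.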 The settings on record: S. cerevisiae YJM789 growth, higher = more signal, called active from +8 up or from −8 down.
Experiment [13] is described as follows: fission yeast growth modulation, primary screen, strain 972, OD600, 24 h, no modulator (AID 1090).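 Also: basal condition with compound alone and no growth modifier present; test concentration not given here.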 The settings on record: S. pombe 972 growth, higher = more signal, called active from +8 up or from −8 down.
A short description of experiment [14]: S. cerevisiae growth modulation with rapamycin, primary screen, strain BY4716, OD600, 96 h (AID 1091). Also: test concentration not given here. The settings on record: higher = more signal, called active from +8 up or from −8 down.
For experiment [15], the target named is Torsin-1A-interacting protein 2 (Homo sapiens) (UniProt Q8NFQ8). Briefly: LULL1 binders on small-molecule microarray, primary screen, cell lysate, human LULL1 lysate, 635/667 nm fluorescence (AID 1092).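 Also: probe is lysate of COS7 cells overexpressing human LULL1; score merges per-feature 667 nm fluorescence with signal-to-noise.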 The settings on record: hLULL1 lysate binding, 635 nm fluorescence, higher = more signal.
Experiment [16] in a line: E. coli growth modulation, two-sided OD650, primary screen, E. coli filamentation project, strain DRC41, 24 h (AID 1093).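 Also: MC1000 strain lacking acrAB efflux and sulA so SOS filamentation is blocked; test concentration not given here.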 The settings on record: OD650, 24 h, higher = more signal, called active from +8 up or from −8 down.
Experiment [17] in a line: small-molecule microarray binders of probe aLefty2, primary screen, biochemical, biotinylated probe, 635/667 nm fluorescence (AID 1094).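 Also: score merges spot fluorescence near 667 nm with spot signal-to-noise ratio.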 The settings on record: higher = more signal.
The subject of experiment [18] is Noggin (protein binding on small-molecule microarray). Briefly: Noggin binders on small-molecule microarray, primary screen, biochemical, 635/667 nm fluorescence (AID 1095).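 Also: score merges 667 nm feature fluorescence with signal to noise over triplicate slides.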 The note with it: 635 nm fluorescence, higher = more signal.
Experiment [19] addresses Neurogenic locus notch homolog protein 3 (Homo sapiens) (UniProt Q9UM47). The experiment in a line: NOTCH3 binders on small-molecule microarray, primary screen, biochemical, 635/667 nm fluorescence (AID 1096). The settings on record: NOTCH3 binding, 635 nm fluorescence, higher = more signal.
A short description of experiment [20]: small-molecule microarray binders of probe aEGFR, primary screen, biochemical, biotinylated probe, 635/667 nm fluorescence (AID 1097).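 Also: probe is a biotinylated anti-EGFR antibody binding compounds printed on slides; score combines fluorescence near 667 nm and signal to noise of each spot.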 The settings on record: higher = more signal.

Molecules are shown by their SMILES. The source made the active and inactive calls.

Sequence of Torsin-1A-interacting protein 2 (Homo sapiens) (Q8NFQ8 whole entry, looked up): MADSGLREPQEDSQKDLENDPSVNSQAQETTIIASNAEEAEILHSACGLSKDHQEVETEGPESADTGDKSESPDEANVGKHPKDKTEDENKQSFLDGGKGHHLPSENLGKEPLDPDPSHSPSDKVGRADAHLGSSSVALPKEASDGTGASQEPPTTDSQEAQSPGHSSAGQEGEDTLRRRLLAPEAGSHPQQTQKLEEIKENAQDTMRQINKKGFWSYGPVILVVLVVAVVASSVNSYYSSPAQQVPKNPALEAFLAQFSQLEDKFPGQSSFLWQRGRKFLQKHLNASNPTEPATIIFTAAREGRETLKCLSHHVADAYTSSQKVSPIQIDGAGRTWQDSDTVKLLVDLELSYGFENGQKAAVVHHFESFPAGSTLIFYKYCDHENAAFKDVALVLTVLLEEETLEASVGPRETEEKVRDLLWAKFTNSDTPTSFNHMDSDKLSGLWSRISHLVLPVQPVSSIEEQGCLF
Sequence of Pro-neuregulin-1, membrane-bound isoform (Homo sapiens) (Q02297 whole entry, looked up, the tested form may be a part, canonical isoform): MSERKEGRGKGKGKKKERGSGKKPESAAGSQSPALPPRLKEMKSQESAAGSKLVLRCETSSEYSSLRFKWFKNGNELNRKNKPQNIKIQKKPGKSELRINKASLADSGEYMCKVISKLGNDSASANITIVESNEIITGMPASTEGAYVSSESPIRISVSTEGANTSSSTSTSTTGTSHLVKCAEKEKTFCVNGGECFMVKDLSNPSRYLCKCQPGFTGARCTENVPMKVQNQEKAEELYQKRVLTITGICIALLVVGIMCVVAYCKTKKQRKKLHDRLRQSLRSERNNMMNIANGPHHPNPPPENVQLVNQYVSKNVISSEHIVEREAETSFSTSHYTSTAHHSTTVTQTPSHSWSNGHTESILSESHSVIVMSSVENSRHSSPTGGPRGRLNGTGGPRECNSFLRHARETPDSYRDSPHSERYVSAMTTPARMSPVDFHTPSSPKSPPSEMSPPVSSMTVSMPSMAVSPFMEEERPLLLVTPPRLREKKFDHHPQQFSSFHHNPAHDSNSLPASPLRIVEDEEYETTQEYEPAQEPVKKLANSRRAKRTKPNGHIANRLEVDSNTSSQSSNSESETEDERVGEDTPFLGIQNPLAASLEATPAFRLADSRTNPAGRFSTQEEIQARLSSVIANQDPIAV
Sequence of Neurogenic locus notch homolog protein 3 (Homo sapiens) (Q9UM47 whole entry, looked up): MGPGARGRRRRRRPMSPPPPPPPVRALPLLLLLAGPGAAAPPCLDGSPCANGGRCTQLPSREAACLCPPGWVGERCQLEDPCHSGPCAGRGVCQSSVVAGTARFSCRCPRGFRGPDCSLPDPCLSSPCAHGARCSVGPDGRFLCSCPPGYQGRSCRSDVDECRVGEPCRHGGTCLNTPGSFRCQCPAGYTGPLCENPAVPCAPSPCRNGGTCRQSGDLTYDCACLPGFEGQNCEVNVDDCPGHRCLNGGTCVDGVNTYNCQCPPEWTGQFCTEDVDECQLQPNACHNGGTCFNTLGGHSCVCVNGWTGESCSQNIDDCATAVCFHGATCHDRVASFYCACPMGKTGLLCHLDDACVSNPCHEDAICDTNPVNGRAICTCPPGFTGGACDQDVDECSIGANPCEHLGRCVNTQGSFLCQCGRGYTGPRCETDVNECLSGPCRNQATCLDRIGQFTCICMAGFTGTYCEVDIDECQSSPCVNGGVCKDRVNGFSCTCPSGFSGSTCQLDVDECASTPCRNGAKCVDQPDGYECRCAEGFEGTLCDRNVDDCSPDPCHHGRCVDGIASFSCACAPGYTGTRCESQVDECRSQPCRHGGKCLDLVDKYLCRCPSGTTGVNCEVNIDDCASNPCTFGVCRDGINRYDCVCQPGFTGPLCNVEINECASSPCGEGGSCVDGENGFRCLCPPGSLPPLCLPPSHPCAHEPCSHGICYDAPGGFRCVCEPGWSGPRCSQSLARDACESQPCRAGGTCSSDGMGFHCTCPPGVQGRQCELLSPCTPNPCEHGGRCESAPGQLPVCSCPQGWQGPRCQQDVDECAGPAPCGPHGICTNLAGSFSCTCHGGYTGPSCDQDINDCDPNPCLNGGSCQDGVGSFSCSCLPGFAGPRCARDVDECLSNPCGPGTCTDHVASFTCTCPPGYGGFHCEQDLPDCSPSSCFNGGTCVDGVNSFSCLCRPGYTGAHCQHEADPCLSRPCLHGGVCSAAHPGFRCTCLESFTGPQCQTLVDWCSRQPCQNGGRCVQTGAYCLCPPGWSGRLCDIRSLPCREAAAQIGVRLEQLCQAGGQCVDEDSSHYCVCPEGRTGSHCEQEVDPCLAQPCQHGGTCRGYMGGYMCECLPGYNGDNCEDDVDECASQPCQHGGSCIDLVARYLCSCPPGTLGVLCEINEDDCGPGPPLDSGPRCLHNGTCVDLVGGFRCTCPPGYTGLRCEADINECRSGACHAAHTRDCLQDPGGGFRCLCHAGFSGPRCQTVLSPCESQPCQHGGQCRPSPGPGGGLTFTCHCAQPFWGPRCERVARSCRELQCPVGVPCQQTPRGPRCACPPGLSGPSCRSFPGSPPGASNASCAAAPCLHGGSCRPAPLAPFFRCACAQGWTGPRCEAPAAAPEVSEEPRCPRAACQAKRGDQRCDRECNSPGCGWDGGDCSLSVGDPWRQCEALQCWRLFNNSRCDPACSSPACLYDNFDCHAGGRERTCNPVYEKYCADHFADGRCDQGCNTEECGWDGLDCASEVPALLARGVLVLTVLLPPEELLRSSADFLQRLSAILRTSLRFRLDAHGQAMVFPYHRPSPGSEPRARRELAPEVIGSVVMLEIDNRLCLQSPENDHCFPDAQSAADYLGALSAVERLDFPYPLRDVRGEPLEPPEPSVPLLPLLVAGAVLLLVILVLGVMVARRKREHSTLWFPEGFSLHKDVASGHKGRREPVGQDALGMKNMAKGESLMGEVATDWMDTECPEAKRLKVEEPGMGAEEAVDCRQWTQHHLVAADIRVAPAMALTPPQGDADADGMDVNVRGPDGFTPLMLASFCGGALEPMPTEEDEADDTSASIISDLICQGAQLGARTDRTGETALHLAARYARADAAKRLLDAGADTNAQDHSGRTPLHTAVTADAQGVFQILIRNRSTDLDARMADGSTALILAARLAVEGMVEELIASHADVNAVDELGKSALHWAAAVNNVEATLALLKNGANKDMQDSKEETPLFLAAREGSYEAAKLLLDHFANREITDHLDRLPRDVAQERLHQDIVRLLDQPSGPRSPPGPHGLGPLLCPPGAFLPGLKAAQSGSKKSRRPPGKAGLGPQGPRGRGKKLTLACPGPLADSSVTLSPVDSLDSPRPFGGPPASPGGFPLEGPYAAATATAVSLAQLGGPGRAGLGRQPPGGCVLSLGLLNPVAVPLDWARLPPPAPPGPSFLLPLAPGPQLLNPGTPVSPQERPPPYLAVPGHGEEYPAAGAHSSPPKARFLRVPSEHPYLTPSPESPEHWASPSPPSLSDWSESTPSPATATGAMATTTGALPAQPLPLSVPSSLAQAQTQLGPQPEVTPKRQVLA

On to `C#CCCCON=C1C[C@@H](O)[C@@H](O)[C@@H]2[C@@H]3C(=O)N(CC)C(=O)[C@@H]3CC[C@H]12`, for which the composite z-score in experiment [1] was -0.281; in [2] it was 0.368; in experiment [3] it was -0.0885; in [4], 0.236; in [5], 0.03; in experiment [6] it was 1.16. For the same compound, the composite z-score in experiment [7] was 0.528; in [9] it was 0.0594; in experiment [10], -0.128; in experiment [11], 1.37; in experiment [15], 2.11; in [17] it was -0.25. The results for the composite z-score in [18], in [19] and in experiment [20] were 0.726, 0.348 and -0.174, respectively. The z-score in [8] is -0.234 (inactive); in experiment [12], -0.276 (inactive); in [13], -0.26 (inactive); in [14] it was -0.247 (inactive); in experiment [16], 0.216 (inactive).
On to `CCOC(=O)CCN1C(=O)[C@H]2[C@H]3[C@H](O)[C@H](O)CC(=NO[C@@H]4O[C@H](CO)[C@@H](O)[C@H](O)[C@H]4O)[C@H]3CC[C@H]2C1=O`, for which the composite z-score in [1] is -0.379; in experiment [2] it was 0.508; in [3] it was 0.0395; in experiment [4] it was 0.232; in experiment [5], 0.44; in experiment [6] it was 0.0332. Further, the composite z-score in experiment [7] is 0.569; in [9], 0.857; in [10] it was -0.195; in experiment [11], -0.145; in experiment [15], 0.211; in experiment [17], 0.0008. Moreover, the composite z-score in experiment [18] is 0.404; in [19], 0.195; in experiment [20], -0.115. Further, the z-score was 0.261 (inactive) in [8]; -0.703 (inactive) in experiment [12]; 0.354 (inactive) in experiment [13]; -0.387 (inactive) in experiment [14]; 0.389 (inactive) in [16].
For the compound `COC(=O)CC=C[C@@H](C)[C@@H](C=NOC[C@@H](C)[C@H](OCc1ccccc1)C(C)C)NS(=O)(=O)c1ccc(C)cc1`, the composite z-score is -0.433 in experiment [1]; 0.142 in experiment [2]; -0.0633 in experiment [3]; -0.0494 in experiment [4]; -0.801 in experiment [5]; -0.267 in experiment [6]. The composite z-score in [7] was -0.332; in experiment [9], -0.0646; in [10], -0.0003; in experiment [11], 0.123; in experiment [15], 0.0335; in experiment [17], -0.27. The composite z-score in [18] is 0.452; in experiment [19], -1.44; in experiment [20], -0.142. In addition, the z-score in experiment [8] was 0.539 (inactive); in [12], -0.161 (inactive); in experiment [13], 1.53 (inactive); in [14], 0.227 (inactive); in [16], -1.42 (inactive).
For `O=C1[C@H]2[C@H]3[C@H](O)[C@H](O)CC(=NO[C@@H]4O[C@H](CO)[C@@H](O)[C@H](O)[C@H]4O)[C@@H]3CC[C@H]2C(=O)N1C[C@@H]1CCCO1`, the composite z-score in [1] was -0.603; in [2] it was -0.038; in [3], -0.0908; in experiment [4] it was 0.529; in experiment [5] it was 1.06; in experiment [6], -0.0236. For the same compound, the composite z-score in [7] was 0.298; in experiment [9], 0.254; in [10], 0.0505; in experiment [11] it was 1.08; in experiment [15], 1.21; in experiment [17], -0.0683. The composite z-score is -0.287 in [18], 0.979 in [19] and 0.0934 in experiment [20]. The z-score is 0.746 (inactive) in [8]; 0.57 (inactive) in [12]; -0.0413 (inactive) in [13]; -0.0603 (inactive) in [14]; 0.415 (inactive) in experiment [16].
For the compound `CC(C)=CCCC(C)=CCON=C1[C@H]2CCn3c(=O)n(-c4ccccc4)c(=O)n3[C@H]2[C@H](O)[C@@H]2O[C@H]12`, the composite z-score was -0.279 in [1]; 0.207 in experiment [2]; 0.0243 in experiment [3]; 0.0859 in [4]; 0.934 in experiment [5]; 0.634 in [6]. Moreover, the composite z-score is 0.994 in experiment [7]; 0.516 in experiment [9]; -0.0645 in experiment [10]; 1.56 in [11]; 2.36 in experiment [15]; 0.207 in experiment [17]. The composite z-score was 0.59 in [18], 1.07 in [19] and -0.0211 in experiment [20]. The z-score in experiment [8] is -1.52 (inactive); in experiment [12], -0.504 (inactive); in [13], -5.66 (inactive); in [14], -0.784 (inactive); in experiment [16], -1.1 (inactive).
Take `COC(=O)[C@H](C)NC(=O)CCC1CC(OC(=O)NCc2cccc3ccccc23)CC2(CCCC(COC(=O)NCc3ccccc3)O2)O1` (stereo not given in full): the composite z-score was -0.425 in [1]; -0.261 in experiment [2]; 0.026 in [3]; 0.329 in [4]; 1.39 in experiment [5]; 0.853 in experiment [6]. For the same compound, the composite z-score in [7] was 0.78; in experiment [9] it was 0.2; in [10], -0.374; in [11], 1.29; in [15] it was 1.97; in experiment [17], -0.0638. The composite z-score is 0.478 in experiment [18], 1.09 in experiment [19] and 0.12 in [20]. Also, the z-score is 2.13 (inactive) in [8]; -0.68 (inactive) in experiment [12]; 0.507 (inactive) in [13]; -0.936 (inactive) in [14]; -0.351 (inactive) in experiment [16].
Take `C[C@H]1CC[C@H]2C(=O)N[C@H](Cc3ccccc3)C(=O)N2[C@@H]1c1ccccc1`: the composite z-score in experiment [1] is -0.335; in experiment [2], 0.524; in experiment [3], -0.0893; in experiment [4], 0.412; in [5] it was 0.301; in [6] it was -0.717. Further, the composite z-score in [7] was 0.366; in experiment [9] it was 0.0175; in experiment [10] it was -0.13; in experiment [11], -0.0481; in [15], 0.217; in experiment [17], -0.17. In addition, the composite z-score is 0.413 in experiment [18], -0.304 in experiment [19] and -0.0794 in experiment [20]. For the same compound, the z-score in [8] was 1.33 (inactive); in experiment [12] it was 0.492 (inactive); in experiment [13], 0.0432 (inactive); in experiment [14], -0.489 (inactive); in experiment [16], 0.805 (inactive).
With `C[C@H]1CC[C@@H](C(=O)O)N[C@@H]1c1cccc(N2CCCC2=O)c1`, the composite z-score is -0.304 in experiment [1]; 0.141 in [2]; -0.145 in experiment [3]; 0.22 in experiment [4]; 0.408 in [5]; -0.153 in experiment [6]. Further, the composite z-score in experiment [7] is 0.17; in experiment [9], 0.149; in experiment [10], 0.107; in experiment [11] it was -0.344; in experiment [15], 0.283; in experiment [17], -0.0873. The composite z-score in experiment [18] is 0.49; in experiment [19], 0.408; in experiment [20], -0.123. Moreover, the z-score in experiment [8] is 0.304 (inactive); in experiment [12] it was 0.31 (inactive); in experiment [13], 0.0026 (inactive); in experiment [14] it was 0.374 (inactive); in [16], 0.816 (inactive).
Turning to `CON=C1c2cc(OC)ccc2O[C@H](c2cccc(OC)c2)[C@H]1O`, the composite z-score in experiment [1] is -0.289; in [2], 0.707; in [3], -0.0473; in [4] it was 0.492; in experiment [5], 0.385; in [6], 0.247. In addition, the composite z-score was 0.945 in experiment [7]; 0.583 in experiment [9]; 0.0053 in experiment [10]; -0.0242 in [11]; 0.365 in experiment [15]; -0.0515 in experiment [17]. Moreover, the composite z-score in experiment [18] was determined as 0.588; in experiment [19], 0.684; in [20], 0.0242. Also, the z-score was 5.9 (inactive) in experiment [8]; -0.976 (inactive) in experiment [12]; -3 (inactive) in experiment [13]; -1.75 (inactive) in experiment [14]; 0.792 (inactive) in experiment [16].
